Screening results from PubChem BioAssay.
A3A deaminase: human APOBEC3A DNA deaminase inhibition. P31941. recombinant A3A, FAM/TAMRA ssDNA deamination fluorescence. inhibition, % at 20 µM. hit rate 0.41% among 330,000;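 active = at least 40% inhibition at 20 µM here, with at most 30% in a related deaminase screen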
Target sequence (P31941 whole entry, looked up): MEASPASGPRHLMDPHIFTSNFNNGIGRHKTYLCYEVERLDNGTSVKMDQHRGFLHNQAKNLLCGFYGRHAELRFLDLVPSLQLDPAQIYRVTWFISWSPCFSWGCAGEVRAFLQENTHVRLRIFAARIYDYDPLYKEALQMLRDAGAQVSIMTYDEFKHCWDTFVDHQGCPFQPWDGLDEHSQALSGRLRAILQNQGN
A3G deaminase: blocks human APOBEC3G single-stranded DNA deamination | Q9HC16 | recombinant A3G, ssDNA deamination FAM/TAMRA fluorescence | inhibition, % at 20 µM | hit rate 0.28% among 330,000;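 active = inhibition of at least 40% at 20 µM, with no more than 30% in the related APOBEC3A deaminase screen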
Target sequence (Q9HC16 whole entry, looked up): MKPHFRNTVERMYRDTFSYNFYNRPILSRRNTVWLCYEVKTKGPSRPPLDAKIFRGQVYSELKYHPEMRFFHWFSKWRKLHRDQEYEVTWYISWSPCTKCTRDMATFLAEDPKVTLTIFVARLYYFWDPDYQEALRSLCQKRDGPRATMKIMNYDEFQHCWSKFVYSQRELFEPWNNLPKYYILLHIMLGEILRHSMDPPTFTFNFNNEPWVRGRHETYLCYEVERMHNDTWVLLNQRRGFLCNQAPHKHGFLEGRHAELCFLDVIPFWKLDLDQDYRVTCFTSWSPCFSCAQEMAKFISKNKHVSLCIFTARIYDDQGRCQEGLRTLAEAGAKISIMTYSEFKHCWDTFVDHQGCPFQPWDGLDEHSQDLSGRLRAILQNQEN
PolyA inhibitor: yeast polyadenylation inhibition; S. cerevisiae SKY197-pL101 polyadenylation reporter, beta-gal luminescence; efflux-impaired pdr1/pdr3 knockout yeast; score 100 = 6 SD above DMSO; activity score, % at 12 µM; hit rate 0.02% among 300,000; AID 1875;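 active = lowest replicate activity score at least 50, where 100 means six control SD above control mean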;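 also: yeast exposed to compound for 9 h at 30 °C; higher score means more reporter readthrough which indicates perturbed polyadenylation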
NALP1 inh: inhibitors of NALP1 inflammasome in yeast. inhibition, % at 10 µM. S. cerevisiae NALP1/ASC/caspase-1 growth, X-gal OD620, 72 h. hit rate 0.61% among 280,000; in the data active = inhibition mostly above about 24%, no sharp cut-off; inactive = mostly below about 32%
Numbers stand for hits; i = inactive; nt = not tested or not shown; + = active, no number; ! = not active in a repeat. In the library only some 1.2% were active in any assay of this set; here they are far more common.

SMILES	A3A deaminase	A3G deaminase	PolyA inhibitor	NALP1 inh
Cc1ccc(S(=O)(=O)N2CCN(S(=O)(=O)N3CCOCC3)CC2)c(C)c1	i	i	i	43
Cc1ccc(OCCCCN(C)Cc2ccccc2)c(Br)c1	i	i	i	51
CN(C1=C(NC(=O)c2ccccc2)C(=O)c2ccccc2C1=O)C1CCS(=O)(=O)C1 (stereo not given)	i	i	i	43
CC1CN(S(=O)(=O)c2cc(C(=O)N3CCCCC3C)ccc2Cl)CC(C)O1 (stereo not given)	i	i	nt	nt
CN(C)CCCNc1cc(-c2ccccc2)nc2cc(-c3cccc(F)c3)nn12	i	i	i	26
CCN1C(=O)[C@H]2[C@H]3CN=C(SCc4ccc(Cl)cc4)N3[C@@](CC)(C(=O)OC)[C@H]2C1=O	i	i	nt	nt
CC(C)N(CCNC(=O)c1ccc(CS(=O)(=O)c2c(Cl)cccc2Cl)o1)Cc1ccccc1	i	i	i	i
CCN(CC)S(=O)(=O)c1cccc(NC(=O)Nc2cccc(C(F)(F)F)c2)c1	i	i	i	37
Cc1csc(NC(=O)c2ccc(COc3ccccc3)o2)n1	i	i	i	43
COc1ccc(NC(=O)c2cc(-c3cccnc3)nc3ccc(C)cc23)cc1OC	nt	nt	nt	34
COc1ccc(NC(=O)Cn2cnc3c(cnn3C(C)(C)C)c2=O)cc1OC	i	i	i	31
CCCCCOC(=O)CC(C(=O)OCCCCC)N1CCCCC1 (stereo not given)	i	i	i	i
N/C(Cc1ccc(Cl)cc1)=N\OC(=O)C1CCCCC1	i	i	i	47
O=C(Nc1ccccc1C(=O)O)c1ccc(NC(=O)C2CCCO2)cc1 (stereo not given)	i	i	i	i
O=C1C=CC(=O)N1CCNc1ncc(C(F)(F)F)cc1Cl	i	i	i	55
O=c1[nH]c2ccccc2nc1C(F)(F)F	i	i	i	37
O=C(CCCC(=O)c1ccc(F)cc1)c1ccc(F)cc1	i	i	i	i
COc1ccc2nc(NC(=O)C3CCN(C(=O)c4ccco4)CC3)sc2c1	i	i	i	i
COC(=O)[C@]1(C)N[C@H](CN(C)S(=O)(=O)c2ccc(OC(F)(F)F)cc2)[C@@H]2C(=O)N(Cc3ccccc3)C(=O)[C@@H]21	i	i	nt	nt
Cc1cc(C)c(S(=O)(=O)Nn2cnnc2)c(C)c1	i	i	i	i
COc1ccc(Cl)cc1C(=O)n1cnc2ccccc21	i	i	i	i
Cc1cc(NC(=O)c2ccno2)no1	i	i	i	i
CCOC(=O)C1C(c2ccc(O)c(OC)c2)NC(=O)NC1(O)C(F)(F)F (stereo not given)	i	i	i	34
COc1cccc(C(=O)O/N=C(\N)c2ccc(C)cc2)c1	i	i	i	i
CCOC(=O)c1ccc(NC(=O)C(C)NS(=O)(=O)c2ccc(OC)cc2)cc1 (stereo not given)	i	i	i	i
SMILES	A3A deaminase	A3G deaminase	PolyA inhibitor	NALP1 inh
O=C(c1ccc(Cl)cc1Cl)N1CCC(C(=O)N2CCOCC2)CC1	i	i	i	i
Oc1ccc(Cl)cc1-c1cc(C(F)(F)C(F)F)nc(-c2ccccc2)n1	i	i	i	43
CCCCCCCCCCn1c2c(c(=N)c3c1CCC3)CCC2	i	i	i	34
O=C(O)CCn1c(CO)nc2ccccc21	i	i	i	i
Cc1cc(S(=O)(=O)NCC2CCCO2)c(C)cc1Br (stereo not given)	i	i	i	nt
CC(Oc1ccccc1F)c1nnc(SCC(=O)NCc2ccc3c(c2)OCO3)o1 (stereo not given)	i	i	nt	nt
Cc1[nH]n(-c2ccccc2)c(=O)c1C(C[N+](=O)[O-])c1ccc(Br)cc1 (stereo not given)	i	i	i	65
CN(C)CCNC(=O)CNC(=S)N(CCCN1CCOCC1)Cc1cccs1	i	i	i	i
Cc1ccc(NC(=O)Cn2cnc3c(cnn3C(C)(C)C)c2=O)cc1	i	i	i	i
CSCC[C@@H](C(=O)O)N1Cc2ccccc2C1=O	i	i	i	39
Cc1cc(C)cc(NS(=O)(=O)c2c(C(=O)N3CCCCCC3)c(C)n(C)c2C)c1	i	i	i	i
Cc1noc(C)c1C(=O)Nc1ccc(C#N)cc1	i	i	i	i
COc1ccc(NC(=O)Nc2ccc3c(c2)C(=O)N([C@@H](C)CO)C[C@@H](C)[C@@H](CN(C)S(=O)(=O)c2cn(C)cn2)O3)cc1	i	i	nt	nt
Fc1ccc(Nc2ccnc(Nc3ccc(F)cc3)n2)cc1	i	i	i	84
COc1ccc(-c2csc(N(CCCN(C)C)C(=O)c3ccccc3C)n2)cc1	i	i	i	i
CCOC(=O)c1cc2sc(C)cc2n1CC(=O)N1CCOCC1	i	i	i	36
Oc1ccccc1N1CCN(c2ncccn2)CC1	i	i	i	i
CCC(=O)Oc1ccc2c(c1)O/C(=C\c1ccco1)C2=O	i	i	i	i
COc1cc([N+](=O)[O-])c(N2CCOCC2)c([N+](=O)[O-])c1OC	i	i	i	42
Cc1ccccc1N(C(=O)Cc1c[nH]c2ccccc12)C(C(=O)NC1CCCCC1)c1ccco1 (stereo not given)	i	i	i	i
CC1(C)N=C(SCC(=O)Nc2ccc(Cl)cc2)C(c2ccccc2)=N1	i	i	i	i
CCCCCC(=O)N1CC2(CC(c3cccc(NC(=O)[C@@H]4CCC(=O)N4)c3)=NO2)C[C@@H]1C(N)=O (stereo not given in full)	i	i	i	i
CC1(C)COC(/C=C/c2ccc([N+](=O)[O-])cc2)=N1	nt	nt	i	89
COc1ccc(Nc2cc(C)c3ccc(O)cc3n2)cc1	i	i	i	+
CC1(C)N=C(SCC(=O)Nc2ccc(Cl)cc2)C(c2ccc(Cl)cc2)=N1	i	i	i	36
SMILES	A3A deaminase	A3G deaminase	PolyA inhibitor	NALP1 inh
O=C(NN1C(=O)c2cc(Br)ccc2NC1c1cc(Br)cc(Br)c1O)c1ccncc1 (stereo not given)	i	i	i	57
CCCc1nnc(NC(=O)c2cc3ccccc3oc2=O)s1	i	i	i	40
CNC(=O)Cn1ncc2c(C)n(Cc3ccc(C)cc3)c(C)c2c1=O	i	i	i	i
CCOC(=O)N1CCN(c2c(NCCCN(CC)CC)c(=O)c2=O)CC1	i	i	i	45
CC(=O)n1c2c(c3ccccc31)OC(N)=C(C#N)C2c1ccc(C(C)C)cc1 (stereo not given)	i	i	i	34
O=S(=O)(CC(CN1CCCCC1)N1CCCCC1)c1ccc2ccccc2c1 (stereo not given)	nt	nt	i	55
CCOC(=O)C1CCCN(C(=O)c2ccc3c(c2)N(Cc2ccccc2)C(=O)c2ccccc2S3=O)C1 (stereo not given)	i	i	i	i
Cc1cc(C)c(S(=O)(=O)NCc2ccncc2)c(C)c1	i	i	i	39
CCN(CC)C(=O)Oc1ccc2c(c1)O/C(=C\c1ccco1)C2=O	i	i	59	i
Cc1ccc(NC(=O)c2ccc(-n3cccn3)c([N+](=O)[O-])c2)cc1	i	i	i	i
Cc1cc(Br)ccc1NC(=O)CNC(=O)CSc1nccn1C	i	i	nt	nt
c1ccc(N2CCN(c3ccccc3)C2c2cccnc2)cc1	i	i	i	i
CC(=O)CSc1nc(-c2cccs2)c(C#N)c(=O)[nH]1	i	i	i	36
CCOc1ccccc1CN1CCN(CCCc2ccccc2)CC1CCO (stereo not given)	i	i	i	i
